Screening data as filed in PubChem.
Shown are actives, neighbours in structure and some others; about 4.8% of the full set was active somewhere.
DRD3 antagonist: qHTS of D3 Dopamine Receptor Antagonist: qHTS | max response, negative = inhibition, % | D(3) dopamine receptor (Homo sapiens), P35462 | AID 652054, 2013 | D3R cells, DiscoveRx beta-arrestin luminescence, antagonist mode; hits give low values | 2.5% of 360,000 active; in the data active = max response below about -50%; inconclusive = no clear call, values can overlap the other calls
Target sequence (P35462 whole entry, looked up): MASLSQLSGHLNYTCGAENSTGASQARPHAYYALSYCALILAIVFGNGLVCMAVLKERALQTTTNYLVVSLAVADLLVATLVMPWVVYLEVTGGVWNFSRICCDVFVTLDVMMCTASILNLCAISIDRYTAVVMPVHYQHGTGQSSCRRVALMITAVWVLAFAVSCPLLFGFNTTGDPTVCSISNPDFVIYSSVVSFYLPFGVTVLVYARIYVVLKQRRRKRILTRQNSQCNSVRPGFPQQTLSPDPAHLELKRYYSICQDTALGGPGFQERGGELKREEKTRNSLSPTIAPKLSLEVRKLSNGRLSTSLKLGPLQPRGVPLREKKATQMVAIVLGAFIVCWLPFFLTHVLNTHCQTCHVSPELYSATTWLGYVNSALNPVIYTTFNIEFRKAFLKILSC
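Cells plated overnight at 1500 cells/well, then exposed to library compounds with dopamine controls for 90 minutes at 37 degrees C. DiscoveRx reagent added for 30–60 minutes at room temperature; luminescence read, quantitative HTS format.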
ATXN2 expr inh: Primary qHTS for Inhibitors of ATXN expression. Potency, µM (top dose mostly 57 µM), actives largely listed as inhibitors. HEK-293 ATXN2-luciferase reporter, luminescence, 24 h. 0.72% of 360,000 active. AID 1745845, 2022; also: nearly all actives have a fitted effect of over 55% in size
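qHTS (up to 57 uM final) was run with 24 h compound exposure of reporter cells at 37 °C. Each well was multiplexed: SteadyGlo luminescence measured ATXN2-luciferase expression after a fluorogenic Gly-Phe-AFC viability readout (25 uM final).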
HepG2 tox-1: qHTS for Inhibitors of TGF-b: Cytotox Counterscreen. HepG2 CAGA-GFP viability, ATP luminescence, 18 h. 0.76% of 410,000 active. Potency, µM (titrated, usually from 46.1 µM), hits mostly cytotoxic
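HepG2 CAGA-GFP cells (1000/well, DMEM with 1% FBS) received compound, then TGF-beta at 500 pg/mL final, and were incubated 18 hours at 37 degrees C. Viability was read by CellTiter-Glo luminescence. Media-only wells were set as complete cell-killing and DMSO as no toxicity.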
S2 tox: Viability Counterscreen for Primary qHTS for Inhibitors of ATXN expression | S2 cells (HEK-293 line with an ATXN2-luciferase reporter) viability, CellTiter-Fluor protease fluorescence, 24 h | 0.49% of 400,000 active | Potency, µM (top dose mostly 56.7 µM), hits mostly cytotoxic | AID 651635, 2014; also: nearly all actives have a fitted effect of over 40% in size
TGFb inhibitor: qHTS for Inhibitors of TGF-b | HepG2 CAGA-GFP TGF-b/SMAD3 reporter, GFP fluorescence, 18 h; TGF-beta stimulated, 500 pg/mL final | Potency, µM (titrated, usually from 46.1 µM), actives largely listed as inhibitors | 1.2% of 410,000 active; also: nearly all actives have a fitted effect of over 65% in size
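HEPG2 CAGA-GFP, 1000 cells/well; 2 h settle, 37 C; cpd via pin tool; TGF-b 500 pg/mL final; 18 h, 37 C; GFP imaging ex488/em500-530; %Activity normalised to -TGF-b and +DMSO controls; CRC fit, curve class.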
D3 ag: qHTS of D3 Dopamine Receptor Agonist: qHTS | D(3) dopamine receptor (Homo sapiens), P35462 | D3R DiscoveRx beta-arrestin cells, luminescence, 90 min | max activation, % | 0.58% of 410,000 active | AID 652048, 2013; in the data active = max activation above about 30%
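Agonist mode: compounds and dopamine controls were applied to plated cells for 90 min at 37 degrees C after an overnight attachment at 1500 cells/well. Luminescent read-out followed 30 - 60 minutes at room temperature with DiscoveRx detection reagent.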
TGFb CAGA inh: qHTS for Inhibitors of TGF-b: Confirmation of Cherry Picks; shares compounds with TGFb inhibitor; HepG2 CAGA-GFP TGF-b reporter, GFP fluorescence, 18 h; cells stimulated with TGF-beta, 500 pg/mL; Potency, µM (series often up to 46.1 µM), usual class: inhibitors; 63% of 1,600 active; also: nearly all actives have a fitted effect of over 65% in size
HepG2 tox-2: qHTS for Inhibitors of TGF-b: Cytotox Counterscreen for Cherry Picks. shares compounds with TGFb inhibitor. HepG2 CAGA-GFP viability, ATP luminescence, 18 h; cells stimulated with TGF-beta, 500 pg/mL. Potency, µM (doses to about 46.1 µM), most hits filed as inhibitors. 27% of 1,600 active; also: nearly all actives have a fitted effect of over 70% in size
TGFb CCL64 inh: qHTS for Inhibitors of TGF-b: CCL64 Cells Orthogonal Assay for Cherry Picks; AID 720536, 2013; shares compounds with TGFb inhibitor; Potency, µM (highest dose often 46.1 µM), usual class: inhibitors; CCL64 CAGA-GFP reporter, TGF-b stimulated, GFP fluorescence, 18 h; 41% of 1,600 active; also: nearly all actives have a fitted effect of over 65% in size
TGFb COP inh: qHTS for Inhibitors of TGF-b: Hit Validation in HepG2 Cells using COP promoter; shares compounds with TGFb inhibitor; Potency, µM (top dose mostly 46.1 µM), hits mostly inhibitors; AID 720537, 2013; HepG2 COP-GFP TGF-b reporter, GFP fluorescence, 18 h; cells stimulated by added recombinant TGF-beta; 3% of 1,600 active; also: nearly all actives have a fitted effect of over 70% in size
Of the large screens only hits and unclear results are named; the others gave an inactive call (follow-up assays come after a bar, where shown); ! = not confirmed by another sample. Unless noted, calls follow the shape of the dose curve; as a rule, active = well fitted curve in the direction sought with a large enough effect; inconclusive = small, poorly fitted or top-dose-only effect, or another doubt; inactive = no such curve, though single readings can be large; an effect the other way counts as inactive or inconclusive.

CC(=O)c1ccc2c(c1)N(Cc1ccc3ccccc3c1)C(=O)C(C)S2 (configuration not stated)	DRD3 antagonist -75, TGFb inhibitor 7.9µM | TGFb CAGA inh 21µM | HepG2 tox-2 inactive | TGFb CCL64 inh inactive | TGFb COP inh inactive
CCCC(=O)N1CCN(c2ccc(NC(=O)c3ccc([N+](=O)[O-])o3)cc2Cl)CC1	DRD3 antagonist inconclusive, ATXN2 expr inh inconclusive, HepG2 tox-1 11µM, TGFb inhibitor 5.6µM | TGFb CAGA inh 3.7µM | HepG2 tox-2 13µM | TGFb CCL64 inh 23µM | TGFb COP inh inconclusive
CC(=O)Nc1ccc(NC(=O)c2cccc(C(=O)OC(C)C)n2)cc1	none
Oc1c(C(c2ccccc2Cl)N2CCCC2)sc2nc(-c3ccco3)nn12 (configuration not stated)	none (no result: DRD3 antagonist, ATXN2 expr inh, S2 tox)
CC(C)(C)c1ccc(Cn2c(=O)cnc3ccccc32)cc1	ATXN2 expr inh inconclusive, TGFb inhibitor 10µM | TGFb CAGA inh 18.4µM | HepG2 tox-2 inconclusive | TGFb CCL64 inh inactive | TGFb COP inh inactive
O=C(c1ccc([N+](=O)[O-])cc1Cl)N1CCN(Cc2ccccc2)CC1	none (no result: ATXN2 expr inh)
CSc1nnc(CNC(=O)/C=C/c2ccccc2Cl)n1-c1ccc(F)cc1	none (no result: DRD3 antagonist, ATXN2 expr inh, HepG2 tox-1, TGFb inhibitor, D3 ag)
O=C(C[n+]1cccc(Br)c1)c1ccc2c(c1)CCCC2	none (no result: DRD3 antagonist, ATXN2 expr inh, S2 tox, D3 ag)
Cc1cc(NC(=O)c2ccc([N+](=O)[O-])o2)ccc1NC(=O)c1ccco1	S2 tox inconclusive, TGFb inhibitor 7.1µM | TGFb CAGA inh 4.1µM | HepG2 tox-2 21µM | TGFb CCL64 inh inconclusive | TGFb COP inh inactive
CC(C)(C)c1cc(C(c2cccnc2)N2CCN(CCO)CC2)cc(C(C)(C)C)c1O (configuration not stated)	ATXN2 expr inh inconclusive, HepG2 tox-1 13µM, TGFb inhibitor 7.9µM (no result: S2 tox) | TGFb CAGA inh 5.2µM | HepG2 tox-2 15µM | TGFb CCL64 inh 4.6µM | TGFb COP inh inconclusive
O=C(NCCc1nc2ccccc2[nH]1)c1ccc(Cl)c([N+](=O)[O-])c1	none
CCCCN(C(=O)Cc1ccc(S(=O)(=O)N2CCOCC2)s1)c1c(N)n(CCCC)c(=O)[nH]c1=O	TGFb inhibitor inconclusive | TGFb CAGA inh inactive | HepG2 tox-2 inactive | TGFb CCL64 inh inactive | TGFb COP inh inactive
CCn1c(/C=C/c2cc(Br)ccc2O)nc2ccccc2c1=O	ATXN2 expr inh inconclusive, TGFb inhibitor 10µM | TGFb CAGA inh inconclusive | HepG2 tox-2 inconclusive | TGFb CCL64 inh inactive | TGFb COP inh inactive
CC(=NNC(=S)N1CCCC1)c1ccccn1	S2 tox inconclusive, TGFb inhibitor inconclusive (no result: ATXN2 expr inh) | TGFb CAGA inh inconclusive | HepG2 tox-2 inconclusive | TGFb CCL64 inh inconclusive | TGFb COP inh inactive
Cc1nc(Nc2nc(CSc3nc4ccccc4[nH]3)cc(=O)[nH]2)nc2ccccc12	S2 tox inconclusive, TGFb inhibitor 18µM | TGFb CAGA inh 5.2µM | HepG2 tox-2 4.1µM | TGFb CCL64 inh 6.5µM | TGFb COP inh inactive
O=C(Nc1c(Cl)ccc2nsnc12)c1ccc([N+](=O)[O-])o1	HepG2 tox-1 13µM, TGFb inhibitor 10µM | TGFb CAGA inh 8.2µM | HepG2 tox-2 inconclusive | TGFb CCL64 inh inconclusive | TGFb COP inh inconclusive
CC1CCN(S(=O)(=O)c2ccc3c(ccc(=O)n3CC(=O)Nc3cccc(F)c3)c2)CC1	TGFb inhibitor inconclusive (no result: DRD3 antagonist)
CCOc1ccc(CCN2C(=S)N([C@@H](CC(C)C)CN3CCCC3CN3C(=S)NC[C@@H]3Cc3ccc(O)cc3)C[C@@H]2Cc2ccccc2)cc1 (some centres not stated)	TGFb inhibitor inconclusive | TGFb CAGA inh inconclusive | HepG2 tox-2 inactive | TGFb CCL64 inh inconclusive | TGFb COP inh inactive
Cc1cc(C)cc(NS(=O)(=O)c2ccc(-c3cnc(C4CC4)o3)cc2)c1	TGFb inhibitor 7.9µM (no result: ATXN2 expr inh) | TGFb CAGA inh 8.2µM | HepG2 tox-2 inconclusive | TGFb CCL64 inh 5.2µM | TGFb COP inh inactive
CCN1CCC(N(Cc2ccc3c(c2)OCO3)C(=O)Nc2ccccc2OC)CC1	none (no result: DRD3 antagonist)
CC(C)Oc1ccc(CNC(=O)C(C)n2ccc3cc(S(=O)(=O)N4CCCCCC4)ccc32)cc1 (configuration not stated)	none (no result: DRD3 antagonist)
CCn1c(C(=O)N2CCCC(C(=O)NCCc3ccc(C)cc3)C2)cc2sccc21 (configuration not stated)	ATXN2 expr inh inconclusive, S2 tox inconclusive, TGFb inhibitor 13µM | TGFb CAGA inh inconclusive | HepG2 tox-2 inactive | TGFb CCL64 inh inactive | TGFb COP inh inactive
CC(C)c1ccc(NC(=O)c2cc3c(=O)[nH]c4ccccc4c3n2C)cc1	none (no result: DRD3 antagonist)
Cc1ccnc(Nc2nc(-c3sc(C)nc3C)cs2)c1	HepG2 tox-1 3.2µM, S2 tox inconclusive, TGFb inhibitor 6.3µM | TGFb CAGA inh 9.2µM | HepG2 tox-2 7.3µM | TGFb CCL64 inh inconclusive | TGFb COP inh inactive
Cc1ccnc(NC(=S)N2CCN(c3cccc(C(F)(F)F)c3)CC2)c1	DRD3 antagonist inconclusive, ATXN2 expr inh inconclusive, S2 tox inconclusive, TGFb inhibitor 13µM | TGFb CAGA inh 7.3µM | HepG2 tox-2 13µM | TGFb CCL64 inh inactive | TGFb COP inh inactive
